# A number with no mark means an inactive call. Records with an inconclusive call do not appear. A call without a number means that no potency is given here. Activity calls are given as the source filed them. Unless noted, the call rests on the fitted dose curve.
# Tests used:
# [1] = Nuclear factor erythroid 2-related factor 2/antioxidant responsive element (Nrf2/ARE) small molecule agonists: qHTS cell viability counter screen in human keratinocytes (AID 1919968; active means well fitted curve in the direction sought with a large enough effect in the repeat runs; an effect the other way counts as inactive or inconclusive; further: nearly all actives have a fitted effect of over 55% in size)
# Summary of the method: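 Viability counter-screen: KeratinoSens reporter cells, DMSO-delivered compounds, 23 h at 37 C, CellTiter-Fluor fluorescence.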
# [2] = Nuclear factor erythroid 2-related factor 2/antioxidant responsive element (Nrf2/ARE) small molecule agonists: luciferase reporter gene qHTS assay in human keratinocytes (AID 1919969); further: nearly all actives have a fitted effect of over 35% in size; further: potency means the concentration at half of the fitted maximal effect
# [3] = biological target: Gonadotropin-releasing hormone receptor (Homo sapiens) (UniProt P30968); assay: Human gonadotropin-releasing hormone receptor (GnRHR) small molecule agonists, calcium flux assay in GnRHR-HEK293 cells (AID 1920063); further: nearly all actives have a fitted effect of over 35% in size
# Sequence of Gonadotropin-releasing hormone receptor (Homo sapiens) (P30968 whole entry, looked up): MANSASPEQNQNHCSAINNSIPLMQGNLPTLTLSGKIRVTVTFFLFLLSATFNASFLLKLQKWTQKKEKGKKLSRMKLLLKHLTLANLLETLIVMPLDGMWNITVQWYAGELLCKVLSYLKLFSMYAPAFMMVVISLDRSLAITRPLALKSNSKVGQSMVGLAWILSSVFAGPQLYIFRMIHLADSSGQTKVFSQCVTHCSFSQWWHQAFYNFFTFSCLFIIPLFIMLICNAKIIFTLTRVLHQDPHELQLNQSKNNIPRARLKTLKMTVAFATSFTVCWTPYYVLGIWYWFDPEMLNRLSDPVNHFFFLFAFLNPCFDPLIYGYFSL
# Summary of the method: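 Tox21-format agonist screen using human GnRHR-expressing HEK293 cells and a fluorescent calcium dye; kinetic 3-min fluorescence reading after compound addition, 15-point concentration series run in triplicate.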
# [4] = biological target: KiSS-1 receptor (Homo sapiens) (UniProt Q969F8); assay: Human kisspeptin (KISS1R) small molecule agonists, calcium flux assay in KISS1R-HEK293 cells (AID 1920064; active means well fitted curve in the direction sought with a large enough effect in the repeat runs; an effect the other way counts as inactive or inconclusive)
# Sequence of KiSS-1 receptor (Homo sapiens) (Q969F8 whole entry, looked up): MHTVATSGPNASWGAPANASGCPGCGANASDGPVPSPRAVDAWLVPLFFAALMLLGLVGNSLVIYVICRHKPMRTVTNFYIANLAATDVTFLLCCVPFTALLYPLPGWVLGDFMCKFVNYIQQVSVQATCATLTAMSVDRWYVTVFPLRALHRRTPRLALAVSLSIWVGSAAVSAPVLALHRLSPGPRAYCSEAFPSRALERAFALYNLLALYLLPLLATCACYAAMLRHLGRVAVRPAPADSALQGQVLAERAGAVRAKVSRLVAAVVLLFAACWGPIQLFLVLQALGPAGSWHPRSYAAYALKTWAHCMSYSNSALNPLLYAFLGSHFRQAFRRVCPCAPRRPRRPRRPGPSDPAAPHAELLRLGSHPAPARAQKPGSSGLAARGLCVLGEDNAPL
# Summary of the method: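 Intracellular calcium mobilization in KISS1R-HEK293 cells was recorded by fluorescence (Ex/Em 480/540) for 3 min following compound addition to cells pre-loaded 1 h with calcium dye.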
# [5] = G protein-coupled receptor (GPCR) small molecule agonists, calcium flux assay: HEK293 wild type cell line counter screen (AID 1920065)
# Summary of the method: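 In this agonist-mode screen, ATP is the positive control and DMSO the vehicle. Cells grow 18 h before a 1 h dye incubation at 37 C; signal is taken at Ex/Em 480/540 over 3 min.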
# [6] = p53 small molecule agonists, cell-based qHTS assay with human liver microsomes (AID 1963577)
# Summary of the method: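 Cells carrying a p53-responsive bla reporter were rested 5 h (37 C, 5% CO2) before compound transfer. Human liver microsomes plus NADPH, 0.5 mg/mL final apiece, supplied metabolism during the 16 h 37 C exposure.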
# [7] = p53 small molecule agonists, cell-based qHTS assay with rat liver microsomes (AID 1963578)
# Summary of the method: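 Fluorescence from a beta-lactamase reporter under a p53 response element was measured after cells had been incubated 16 h at 37 C with test compound and rat liver microsomes plus NADPH (0.5 mg/mL final each).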
# [8] = p53 small molecule agonists, cell-based qHTS assay with human liver microsomes: qHTS cell viability counter screen (AID 1963579); further: nearly all actives have a fitted effect of over 45% in size
# Summary of the method: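 Seed p53RE-bla cells at 4,000 per well; incubate 5 h at 37 C; add compound, human liver microsomes and NADPH; incubate 16 h at 37 C; add CellTiter-Glo; after 30 min at room temperature, read luminescence.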
# [9] = p53 small molecule agonists, cell-based qHTS assay (AID 1963582; active means well fitted activation curve with a large enough effect in the signal ratio in the repeat runs, not every such curve was filed as active; the % refers to the signal ratio)
# Summary of the method: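 Agonist activity was scored from beta-lactamase FRET fluorescence in p53RE-bla cells treated 16 h at 37 C with compounds in DMSO, substrate incubation being 2 h at room temperature.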
# [10] = biological target: 5-hydroxytryptamine receptor 2A (Homo sapiens) (UniProt P28223); assay: 5-hydroxytryptamine receptor 2A (HTR2A) small molecule antagonists, cell-based qHTS assay (AID 1963586); further: nearly all actives have a fitted effect of over 45% in size
# Sequence of 5-hydroxytryptamine receptor 2A (Homo sapiens) (P28223 whole entry, looked up): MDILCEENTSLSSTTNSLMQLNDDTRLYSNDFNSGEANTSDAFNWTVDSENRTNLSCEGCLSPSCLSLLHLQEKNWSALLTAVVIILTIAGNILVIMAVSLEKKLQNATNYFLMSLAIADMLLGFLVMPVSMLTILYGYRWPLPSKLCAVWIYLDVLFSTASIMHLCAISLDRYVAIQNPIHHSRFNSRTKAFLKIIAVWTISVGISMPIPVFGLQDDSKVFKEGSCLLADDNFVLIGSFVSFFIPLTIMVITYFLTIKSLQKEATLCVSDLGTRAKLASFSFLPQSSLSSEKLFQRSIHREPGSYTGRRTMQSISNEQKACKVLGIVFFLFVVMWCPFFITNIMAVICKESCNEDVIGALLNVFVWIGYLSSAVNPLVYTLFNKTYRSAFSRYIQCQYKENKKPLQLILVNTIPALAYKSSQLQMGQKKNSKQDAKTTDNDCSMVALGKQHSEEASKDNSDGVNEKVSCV
# Summary of the method: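 Antagonist-mode intracellular calcium assay: DOI (4 nM) added after 5 min compound pre-incubation at room temperature to dye-loaded HTR2A-CHO cells. Fluorescence followed for 3 min, sampled every second.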
# [11] = biological target: 5-hydroxytryptamine receptor 2A (Homo sapiens) (UniProt P28223); assay: 5-hydroxytryptamine receptor 2A (HTR2A) small molecule agonists, cell-based qHTS assay (AID 1963587); further: nearly all actives have a fitted effect of over 30% in size
# Summary of the method: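 CHO cells stably expressing human HTR2A, plated 18 h, loaded with calcium dye 1 h at 37 C. Agonist mode: compounds added and intracellular calcium fluorescence recorded kinetically for 2 min at 1 sec intervals.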
# [12] = biological target: Muscarinic acetylcholine receptor M1 (Homo sapiens) (UniProt P11229); assay: Cholinergic receptor muscarinic 1 (CHRM1) small molecule antagonists, cell-based qHTS assay (AID 1963588); further: nearly all actives have a fitted effect of over 40% in size
# Sequence of Muscarinic acetylcholine receptor M1 (Homo sapiens) (P11229 whole entry, looked up): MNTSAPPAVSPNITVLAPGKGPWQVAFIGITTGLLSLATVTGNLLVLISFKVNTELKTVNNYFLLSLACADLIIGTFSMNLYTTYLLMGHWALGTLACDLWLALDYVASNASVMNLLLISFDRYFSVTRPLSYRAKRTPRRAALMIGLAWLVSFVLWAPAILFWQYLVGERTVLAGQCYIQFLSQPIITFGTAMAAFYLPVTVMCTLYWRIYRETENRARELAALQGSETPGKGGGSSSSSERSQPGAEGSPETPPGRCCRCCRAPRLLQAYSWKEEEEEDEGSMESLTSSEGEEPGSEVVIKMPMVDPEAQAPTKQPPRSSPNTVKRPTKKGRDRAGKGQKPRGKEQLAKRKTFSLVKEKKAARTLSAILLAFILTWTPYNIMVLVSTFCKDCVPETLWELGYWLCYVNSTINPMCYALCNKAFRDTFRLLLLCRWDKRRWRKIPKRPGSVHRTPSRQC
# Summary of the method: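 CHRM1-CHO calcium-flux assay, antagonist mode. Cells were seeded 18 h, dye-loaded 1 h at 37 C and given compound for 5 min at RT, then acetylcholine was added at 50nM. FDSS fluorescence was read 3 min; 15 concentrations, three runs.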
# [13] = biological target: Muscarinic acetylcholine receptor M1 (Homo sapiens) (UniProt P11229); assay: Cholinergic receptor muscarinic 1 (CHRM1) small molecule agonists, cell-based qHTS assay (AID 1963589); further: nearly all actives have a fitted effect of over 35% in size
# Summary of the method: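 Stable CHRM1-CHO cells (human receptor) were incubated 18 h, dye-loaded for 1 h at 37 C and exposed to test compounds for agonist activity, with calcium-dependent fluorescence followed kinetically.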
# [14] = cAMP Responsive Elements (CRE) small molecule agonists, cell-based qHTS assay (AID 1963590)
# Summary of the method: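 FRET-based beta-lactamase readout (LiveBLAzer B/G, 2 h RT) quantified CRE activation in HEK 293T CRE-bla cells after 3 h treatment with DMSO-dissolved compounds.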
# [15] = biological target: Beta-2 adrenergic receptor (Homo sapiens) (UniProt P07550); assay: Adrenergic beta2 receptor (ADRB2) small molecule antagonists, cell-based qHTS assay (AID 1963592); further: series mostly up to about 92 µM; nearly all actives have a fitted effect of over 50% in size
# Sequence of Beta-2 adrenergic receptor (Homo sapiens) (P07550 whole entry, looked up): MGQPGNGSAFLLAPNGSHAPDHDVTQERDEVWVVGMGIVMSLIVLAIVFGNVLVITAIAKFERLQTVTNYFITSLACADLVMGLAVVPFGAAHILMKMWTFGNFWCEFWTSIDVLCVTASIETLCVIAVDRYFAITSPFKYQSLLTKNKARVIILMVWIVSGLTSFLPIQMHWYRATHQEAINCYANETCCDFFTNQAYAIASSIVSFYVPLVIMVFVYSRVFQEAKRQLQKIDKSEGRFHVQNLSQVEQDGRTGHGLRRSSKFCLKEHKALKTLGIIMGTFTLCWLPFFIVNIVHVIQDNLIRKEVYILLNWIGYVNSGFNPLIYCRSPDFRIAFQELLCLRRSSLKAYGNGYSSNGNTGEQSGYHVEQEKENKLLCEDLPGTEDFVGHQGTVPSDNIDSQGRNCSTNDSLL
# Summary of the method: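 Cells (CHO, stable ADRB2 overexpression) incubated 18-20hr at 37C; compounds added from DMSO; agonist mix (1nM isoproterenol, 100uM IBMX, 25uM Ro-20-1724) added; 0.5hr RT; d2-cAMP and anti-cAMP-cryptate added; 1hr RT; 665/615 nm read.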
# [16] = biological target: D(2) dopamine receptor (Homo sapiens) (UniProt P14416); assay: Dopamine D2 receptor (DRD2) small molecule agonists, cell-based qHTS assay (AID 1963594); further: nearly all actives have a fitted effect of over 35% in size
# Sequence of D(2) dopamine receptor (Homo sapiens) (P14416 whole entry, looked up): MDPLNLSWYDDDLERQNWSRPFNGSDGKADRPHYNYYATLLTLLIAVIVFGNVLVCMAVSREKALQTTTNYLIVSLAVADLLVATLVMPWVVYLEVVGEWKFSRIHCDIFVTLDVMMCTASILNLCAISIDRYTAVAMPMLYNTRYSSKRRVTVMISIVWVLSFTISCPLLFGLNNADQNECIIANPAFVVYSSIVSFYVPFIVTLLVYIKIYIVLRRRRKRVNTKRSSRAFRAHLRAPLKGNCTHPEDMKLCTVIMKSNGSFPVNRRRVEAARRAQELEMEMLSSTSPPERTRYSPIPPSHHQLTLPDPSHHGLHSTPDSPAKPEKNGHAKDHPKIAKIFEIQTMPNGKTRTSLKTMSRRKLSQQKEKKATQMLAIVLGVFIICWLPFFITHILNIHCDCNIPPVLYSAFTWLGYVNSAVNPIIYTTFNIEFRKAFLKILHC
# Summary of the method: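 HEK293 cells stably expressing human DRD2, pre-treated with PDE inhibitor Ro20-1724 (0.1 mM final) and compound 10 min at room temperature, then stimulated with NKH477 (200nM […]) for 30 min. cAMP read by HTRF (665/620 nm).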
# [17] = biological target: D(2) dopamine receptor (Homo sapiens) (UniProt P14416); assay: Dopamine D2 receptor (DRD2) small molecule antagonists, cell-based qHTS assay (AID 1963595; active means well fitted inhibition curve with a large enough effect in the signal ratio in the repeat runs, with a control signal flat; the % refers to the signal ratio)
# Summary of the method: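 Stable D2 receptor HEK293 line, 24 h after seeding. Compound preincubated 10 min, then quinpirole (12 nM) with forskolin analogue NKH477 (200 nM), 30 min, room temperature. Detection by time-resolved FRET of cAMP.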
# [18] = p53 small molecule agonists, cell-based qHTS assay with rat liver microsomes: qHTS cell viability counter screen (AID 1963580); further: nearly all actives have a fitted effect of over 45% in size
# Summary of the method: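 p53RE-bla HCT-116 cells were exposed 16 h at 37 C to compounds with rat liver microsomes (0.5 mg/mL) and NADPH (0.5 mg/mL). Viability was measured in the same wells as ATP content by CellTiter-Glo luminescence.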
# [19] = biological target: Beta-2 adrenergic receptor (Homo sapiens) (UniProt P07550); assay: Adrenergic beta2 receptor (ADRB2) small molecule agonists, cell-based qHTS assay (AID 1963593);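 further: CHO cells stably overexpressing human ADRB2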
# Summary of the method: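 CHO cells stably over-expressing ADRB2 were plated overnight at 37C, then dosed with compounds plus a stimulation mix containing 100uM IBMX and 25uM Ro-20-1724 for 0.5hr at room temperature. cAMP was measured by HTRF competition, 1hr.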
# [20] = cAMP Responsive Elements (CRE) small molecule antagonists, cell-based qHTS assay (AID 1963591; active means well fitted inhibition curve with a large enough effect in the signal ratio in the repeat runs, not every such curve was filed as active; the % refers to the signal ratio)
# Summary of the method: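 qHTS in CRE-bla HEK 293T cells: compound in DMSO, then 0.25 uM NKH477 (final), 3 h at 37 °C/5% CO2; beta-lactamase FRET read-out after 2 h substrate incubation.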
compound,measurement,setting,value
CNC(=O)N(c1ccccc1)c1ccccc1,Potency,[1],inactive
same,Potency,[2],inactive
same,Potency,[3],inactive
same,outcome,[4],inactive
same,outcome,[5],inactive
same,Potency,[6],inactive
same,Potency,[7],inactive
same,Potency,[8],inactive
same,Potency,[9],inactive
same,Potency,[10],inactive
same,Potency,[11],inactive
same,Potency,[12],inactive
same,Potency,[13],inactive
same,Potency,[14],inactive
same,Potency,[15],inactive
same,Potency,[16],inactive
same,Potency,[17],inactive
C[C@H]1NCc2cc(-c3ccc4c(=O)c(C(=O)O)cn(C5CC5)c4c3OC(F)F)ccc21,"activity change, negative = cytotoxicity",[1],4.74% [at 19 µM]
same,"activity, positive = activation",[2],-0.2% [at 19 µM]
same,activity change,[3],"-2.08% [at 11.8 µM, active compounds read high]"
same,activation,[4],-1.09% [at 15.8 µM]
same,activation,[5],-0.804% [at 11.8 µM]
same,activation,[6],-4.26% [at 13.5 µM]
same,activation,[7],0.634% [at 13.6 µM]
same,"activity change, negative = cytotoxicity",[8],-4.1% [at 13.5 µM]
same,activation,[9],-3.01% [at 13.5 µM]
same,"activity, negative = inhibition",[10],1.4% [at 12.7 µM]
same,activation,[11],-1.89% [at 15.9 µM]
same,"activity, negative = inhibition",[12],19.5% [at 12.6 µM]
same,activation,[13],-0.122% [at 15.8 µM]
same,activation,[14],-1.76% [at 19 µM]
same,"activity change, negative = inhibition",[15],10.3% [at 19 µM]
same,activation,[16],-2.66% [at 19 µM]
same,"activity change, negative = inhibition",[17],-0.31% [at 18.9 µM]
COc1c(C)c2c(c(O)c1C/C=C(\C)CCC(=O)O)C(=O)OC2,Potency,[1],inactive
same,Potency,[2],inactive
same,Potency,[3],inactive
same,outcome,[4],inactive
same,outcome,[5],inactive
same,Potency,[6],inactive
same,Potency,[7],inactive
same,Potency,[8],inactive
same,Potency,[18],inactive
same,Potency,[19],inactive
same,Potency,[16],inactive
same,Potency,[17],inactive
COCCC(=O)OC,Potency,[1],inactive
same,Potency,[2],68.6 µM (active)
same,Potency,[3],inactive
same,outcome,[4],inactive
same,outcome,[5],inactive
same,Potency,[6],inactive
same,Potency,[7],inactive
same,Potency,[8],inactive
same,Potency,[9],inactive
same,Potency,[10],inactive
same,Potency,[11],inactive
same,Potency,[12],inactive
same,Potency,[13],inactive
same,Potency,[14],inactive
same,Potency,[15],inactive
same,Potency,[16],inactive
same,Potency,[17],inactive
CCCCCCCCCCOS(=O)(=O)O,Potency,[1],inactive
same,Potency,[2],inactive
same,Potency,[3],inactive
same,outcome,[4],inactive
same,outcome,[5],inactive
same,Potency,[6],inactive
same,Potency,[7],inactive
same,Potency,[8],inactive
same,Potency,[9],inactive
same,Potency,[10],inactive
same,Potency,[11],inactive
same,Potency,[12],inactive
same,Potency,[13],inactive
same,Potency,[14],inactive
same,Potency,[20],inactive
same,Potency,[15],inactive
same,Potency,[16],inactive
CCOC(C)=O,Potency,[1],inactive
same,Potency,[2],inactive
same,Potency,[3],inactive
same,outcome,[4],inactive
same,outcome,[5],inactive
same,Potency,[6],inactive
same,Potency,[7],inactive
same,Potency,[8],inactive
same,Potency,[9],inactive
same,Potency,[10],inactive
same,Potency,[11],inactive
same,Potency,[12],inactive
same,Potency,[13],inactive
same,Potency,[14],inactive
same,Potency,[20],inactive
same,Potency,[15],inactive
same,Potency,[16],inactive
same,Potency,[17],inactive
CCN1CCCC1CNC(=O)c1cc(S(N)(=O)=O)ccc1OC (stereo not given),Potency,[1],inactive
same,Potency,[2],inactive
same,Potency,[3],inactive
same,outcome,[4],inactive
same,outcome,[5],inactive
same,Potency,[6],inactive
same,Potency,[7],inactive
same,Potency,[8],inactive
same,Potency,[18],inactive
same,Potency,[15],inactive
same,Potency,[19],inactive
same,Potency,[16],inactive

# Reference: PubChem BioAssay (Tox21)
